In PubChem BioAssay (NCATS):
The other results are listed elsewhere or left out. Inconclusive results are not listed. Active and inactive are the calls of the source. The call rests on the fitted dose curve; in most records, active means well fitted inhibition curve with a large enough effect; inconclusive means small, poorly fitted or top-dose-only effect; inactive means no such curve, though single readings can be large or run the other way.

target: Endonuclease 4 (Escherichia coli (strain K12)) (UniProt P0A6C1); experiment: Counterscreen for APE1 Inhibitors: qHTS Assay for Inhibitors of Endonuclease IV (AID 2565);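 further: plate controls were uninhibited enzyme wells for no effect and no enzyme buffer wells for full effect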; conditions: E. coli Endo IV, fluorogenic AP-site DNA cleavage; series mostly up to 27.1 µM; activity change, negative = inhibition: at the top concentration
Source text: Assay Provider: David M. Wilson, III, National Institute on Aging, NIH
Screening Center PI: Austin, C.P.
Screening Center: NIH Chemical Genomics Center [NCGC]
Escherichia coli endonuclease IV (Endo IV) is the key member of the AP endonuclease superfamily that catalyzes the cleavage of damaged DNA backbone immediately 5' of an AP site. E. coli EndoIV has the same functional activities as human APE1 but has no sequence or structural homology to the human protein. Herein, we utilize E. coli EndoIV to counter screen compound libraries as part of a high-throughput campaign for APE1 inhibitor identification. A concentration-response screen of the LOPAC1280 collection was performed under experimental conditions identical to those used in the APE1 screen.
Inhibition of APE1 activity was screened by utilizing double-stranded short substrate containing tetrahydrofuran (THF) abasic site labeled with rhodamine-type fluorophore (TAMRA) at the 5'-end and with non-fluorescent Black Hole Quencher-2 (BHQ-2) at the opposing 3'-end. An increase in the fluorescence intensity due to incision of the abasic site by APE1 was used to measure the enzyme activity.
Buffer: 50 mM Tris-HCl (pH 7.5) containing 50mM NaCl, 2 mM MgCl2, 1 mM DTT and 0.01% Tween-20.
Buffer in columns 3 and 4 as negative control (no enzyme).
Substrate: 50 nM final concentration of TAMRA/BHQ-2 substrate dispensed throughout the plate.
Enzyme: 2 nM E. coli EndoIV final concentration in columns 1, 2, 5-48. Column 1 is neutral (100% activity).
Control: Pintool transfer of control inhibitor NSC-13755 to column 2 of all assay plates. Two-fold, 16 pt dilution in duplicate to produce final concentrations in the 5.75 uM - 0.175 nM range.
Three uL of enzyme were dispensed to 1536-well Greiner black solid bottom plates. Compounds (23 nL) were transferred via Kalypsys pintool. The plates were incubated for 15 min at room temperature, and then 1 uL of substrate solution was added to start the reaction. The plates were immediately transferred into ViewLux High-throughput CCD imager (Perkin-Elmer) in order to measure the reaction progress in kinetic mode (three reads every 60 seconds) using 525 nm excitation and 598 nm emission fluorescence protocol. The fluorescence intensity difference between the third and the first time points was used to compute reaction progress.

Row | Structure (SMILES) | activity change, negative = inhibition
1 | CC(C)(C)C(=O)OCc1nc(-c2ccc(O)c(O)c2)cs1 | 53.7% (inactive)
2 | N/C(=N\OC(=O)Nc1ccccc1)c1ccno1 | 4.76% (inactive)
3 | O=c1nc2s/c(=C\c3ccco3)c(=O)n2nc1Cc1ccccc1 | -1.5% (inactive)
4 | Cc1cc(C)c2nc(-c3ccco3)cc(C(=O)O)c2c1 | 6.27% (inactive)
5 | COc1cc([C@H](Cc2ccccc2)NC(C)=O)oc(=O)c1 | 5.9% (inactive)
6 | Cc1ccc(-c2nc(SCC(=O)Nc3ccccc3OC(F)F)c3c(C)c(C(=O)O)sc3n2)cc1 | -10.8% (inactive)
7 | N#Cc1ccccc1CN1C(=O)S/C(=C/c2cccn2-c2cccc(C(=O)O)c2)C1=O | 14.2% (inactive)
8 | Cc1ccc(Cc2cnc(N)s2)o1 | 8.03% (inactive)
9 | O=C(CN1CCN(S(=O)(=O)/C=C/c2ccccc2)CC1)NC(=O)NCc1ccco1 | -5.66% (inactive)
10 | O=C(Cc1ccc(S(=O)(=O)N2CCOCC2)s1)NCCC(c1ccccc1)c1ccccc1 | -9.69% (inactive)
11 | C=CCn1c(=S)[nH]c2scc(-c3ccco3)c2c1=O | 13.8% (inactive)
